Test results as given in PubChem BioAssay AID2315 (National Center for Advancing Translational Sciences (NCATS), 2010).
In all, about 290,000 compounds went through this assay and about 27,000 (9.3%) were called active. The full list was thinned out, with actives kept by preference. Unmarked numbers belong to inactive results. Cut-off read from the data, not from the text of the source: active = inhibition mostly above about 28% (no sharp cut-off); inactive = mostly below about 43%.

Experiment: A qHTS for Small Molecule Inhibitors of Shiga Toxin; note: 0% is about no effect
Details: Vero cells, Shiga toxin protein synthesis inhibition reporter; at 38.7 µM, stronger effect = higher value

In order of falling inhibition:
1. CCOc1ccc2nc(Nc3nc4ccc(NC(C)=O)cc4s3)sc2c1  50.5%
2. COc1ccc(NC(=O)N2CCC(Cc3ccccc3)CC2)cc1  35.2%
3. COCC(C)n1c(C)cc(C(=O)COc2ccc(C)nc2[N+](=O)[O-])c1C (stereo not given)  27%
4. Cc1cc(C)cc(N(CCC#N)C(=O)CN2C(=O)NC3(CCCC3)C2=O)c1  23%
5. O=C(O)CCn1c(Cc2ccccc2)nc2ccccc21  22.4%
6. Cc1ccc(/C=N/NC(=O)CSc2ccccn2)o1  17.6%
7. COC(=O)[C@]1(S(=O)(=O)c2ccccc2)C[C@@H]2ON=C(c3ccc(OC)cc3)[C@@H]2C1  13.5%
8. S=C(NCc1ccco1)NCc1ccccc1Cl  12.9%
9. O=C(N/N=C/c1cccnc1)c1ccc(NC(=O)c2ccc(F)cc2)cc1  12.4%
10. Clc1ccc(C[n+]2cc(-c3ccccc3)n3c2CCC3)cc1  12.3%
11. CN1c2ccc([N+](=O)[O-])cc2C(C)(C)C12C=Cc1cc(C(=O)O)ccc1O2 (stereo not given)  6.92%
12. COc1ccc(NC(=O)CNC(=O)Cc2ccccc2)cc1OC  3.87%
13. Cc1ccc(C)c(NC(=O)c2cc(-c3cc(C)cc(C)c3O)n[nH]2)c1  1.58%
14. CCCC(=O)N(CCN1CCOCC1)c1nc2ccc(OCC)cc2s1  1.4%
15. CCOC(=O)c1ccc(-n2c(CCC(=O)O)ccc2-c2ccccc2)cc1  1.31%
16. CSc1ncc(Cl)c(C(=O)Nc2cc(C)ccc2C)n1  -0.876%
17. Cc1ccc(N(Cc2ccccc2O)C(=O)c2ccccc2F)cc1  -2.19%
18. CC(=O)c1cccc(NC(=S)N2CCN(S(C)(=O)=O)CC2)c1  -3.09%
19. COc1ccc(C)cc1-n1nnnc1SCC(=O)c1cc(C)n(Cc2ccco2)c1C  -3.11%
20. Cn1c(=O)c(=O)n(C)c2cc(S(=O)(=O)CCC(=O)N3CCCCC3)ccc21  -4.02%
21. CC(C)[C@@H](C(=O)O)N(Cc1cccc(CN([C@H](C(=O)O)C(C)C)S(C)(=O)=O)c1)S(C)(=O)=O  -4.11%
22. O=C(Oc1ccc(C(=S)N2CCOCC2)cc1)c1ccc(F)cc1  -4.36%
23. COc1ccc2c(c1)c(C(=O)N/N=C/c1cccs1)c(C)n2C  -4.44%
24. CN(C)CCOC1c2ccccc2-c2ccccc21  -5.07%
25. O=C(Nc1ccc(Cl)cc1)Nc1nnc(/C=C/c2ccccc2)s1  -5.24%
26. Cc1cc(C(=O)CSc2nc(N)cc(=O)[nH]2)c(C)n1Cc1ccco1  -5.79%
27. O=C(COC(=O)CNC(=O)c1ccco1)Nc1ccc(F)cc1  -5.84%
28. CCOC(=O)C1CCN(C(=O)Cn2nc(C)c3c(C)n(-c4ccccc4)nc3c2=O)CC1  -6.47%
29. COc1ccc(N2CCN(S(=O)(=O)c3cc(Br)cnc3N)CC2)cc1  -7.11%
30. Cc1ccc(S(=O)(=O)CC(=O)Nc2nnc(C)s2)cc1  -7.78%
31. Cc1nnc(NC(=O)CCCOc2ccccc2)s1  -8.1%
32. O=C(CCN1C(=O)[C@@H]2Cc3ccccc3CN2C1=O)NCCc1ccccc1  -8.8%
33. COc1cccc(CC2(CO)CCCN(CC3=Cc4cc(OC)ccc4OC3)C2)c1 (stereo not given)  -9.4%
34. COc1ccc(-n2nc(C(=O)NCC(=O)N3CCCCCC3)c3ccccc3c2=O)cc1Cl  -9.59%
35. Cc1ccc(C(=O)NCC(=O)NCc2cc(=O)n(C)c(=O)n2C)cc1  -10.2%
36. COc1ccccc1CNC(=O)C1CCN(S(=O)(=O)c2ccc3c(c2)CC(C)N3C(=O)C2CC2)CC1 (stereo not given)  -10.2%
37. CN(C)CCNc1ccc(-c2n[nH]c(=O)c3ccccc23)cc1[N+](=O)[O-]  -10.6%
38. COc1cc(CC(=O)N2CCC(n3nccc3NC(=O)C3CC3)CC2)cc(OC)c1OC  -10.9%
39. O=C(CN(Cc1ccccc1)C(=O)CCC(=O)Nc1ccccn1)NCCc1ccccc1  -11.7%
40. O=C(O)C1CCCN1C1=NS(=O)(=O)c2ccccc21 (stereo not given)  -13.3%
41. Cc1ccc(/C=N/NC(=O)CNC(=O)COc2ccccc2)o1  -15.5%
42. COc1ccc(C(C(=O)NC2CCCCC2)N(C(=O)c2snc(C(N)=O)c2N)c2ccccc2OC)cc1 (stereo not given)  -17.5%
43. COc1ccc(N2CCN(C(=S)Nc3ccc(S(N)(=O)=O)cc3)CC2)cc1  -17.7%
44. COCCN1CCN(C(=O)c2cc(COc3ccc(F)cc3Cl)on2)CC1  -23.4%
45. O=C(N/N=C\c1cccnc1)c1cc(-c2ccccc2)nc2c(Cl)cccc12  -27%
46. COCCSc1nnc(NC(=O)CCS(=O)(=O)Cc2ccccc2)s1  -28.2%
47. CC(C)NC(=O)N1CCN(c2ccncc2S(=O)(=O)N2CCCCC2)CC1  -38.7%
48. O=C(CSc1ccccc1)Nc1nnc(/C=C/c2ccccc2)s1  -38.9%

With O=C(c1cc(COc2ccc(F)cc2F)on1)N1CCOCC1 the inhibition was 81.3% (active).
In the case of COc1ccc(/C=C/c2nnc(NC(=O)C(C)C)s2)cc1, the inhibition is reported as 42.3% (active).
With Cc1nn2cc(-c3ccc(Cl)cc3)cnc2c1Br the inhibition was 38.8% (active).
With COc1ccc(NC(=S)N2N=CCC2c2ccccc2)cc1 (stereo not given) the inhibition was 88.7% (active).
In the case of CCOc1ccc2nc(C(=O)N3CCCC(C)C3)sc2c1 (stereo not given), the inhibition is reported as 129% (active).
For COc1ccc2c(c1)C=CC1(O2)N(CCO)c2ccccc2C1(C)C (stereo not given), the inhibition was 40.8% (active).
In the case of O=C(N/N=C/c1cccnc1)c1cc2ccccc2cc1O, the inhibition is reported as 87.2% (active).
In the case of Cc1ccc(/C=N/NC(=O)c2cc3ccccc3cc2O)o1, the inhibition is reported as 51.6% (active).
With CSc1nnc(NC(=O)c2nc(S(=O)(=O)Cc3ccc(C)cc3)ncc2Cl)s1 the inhibition was 85.5% (active).
With Cc1ccc(CS(=O)(=O)c2ncc(Cl)c(C(=O)Nc3nnc(C)s3)n2)cc1 the inhibition was 116% (active).
With Cc1ccc(OCC(=O)c2cc(C)n(Cc3ccco3)c2C)c([N+](=O)[O-])n1 the inhibition was 50.3% (active).
With Cc1cc(C(=O)COC(=O)CNC(=O)c2ccc(F)cc2)c(C)n1Cc1ccco1 the inhibition was 109% (active).
